Reference: the supplement of paper PMC9844399
Structures can show the parent of a compound that is named as a salt.

Each compound was assayed on HeLa (assay: MALAT1 nuclear FISH intensity, robust Z-score vs DMSO; higher = more nuclear MALAT1 lncRNA, active = -3 or less). Settings: 10 µM; 6 h.
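Note: High-content confocal imaging of branched-DNA amplified FISH in 384-well plates, Hoechst-defined nuclei, score is well value minus plate DMSO median over DMSO robust SD, four wells per compound.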

Structure (SMILES)	MALAT1 nuclear FISH intensity
Cc1ccsc1C(=CCCN1CCC[C@@H](C(=O)O)C1)c1sccc1C	1.21 (inactive)
CO[C@H]1/C=C/O[C@@]2(C)Oc3c(C)c(O)c4c(O)c(c(/C=N/N5CCN(C)CC5)c(O)c4c3C2=O)NC(=O)/C(C)=C\C=C\[C@H](C)[C@H](O)[C@@H](C)[C@@H](O)[C@@H](C)[C@H](OC(C)=O)[C@@H]1C [Rifampicin]	1.11 (inactive)
CC(C)c1nc(CN(C)C(=O)N[C@H](C(=O)N[C@@H](Cc2ccccc2)C[C@H](O)[C@H](Cc2ccccc2)NC(=O)OCc2cncs2)C(C)C)cs1 [Ritonavir]	-0.307 (inactive)
C[C@]12CCC(=O)C=C1CC[C@@H]1[C@@H]2[C@@H](O)C[C@@]2(C)[C@H]1CC[C@]2(O)C(=O)CO [Hydrocortisone]	1.24 (inactive)
OCCn1cc(-c2cnc3nnn(Cc4ccc5ncccc5c4)c3n2)cn1	-1.23 (inactive)
Nc1ncnc2c1ncn2[C@@H]1O[C@H](CO)[C@@H](O)[C@H]1O [Adenosine]	-0.281 (inactive)
Cc1ccc(-c2cc(C(F)(F)F)nn2-c2ccc(S(N)(=O)=O)cc2)cc1 [Celecoxib]	0.256 (inactive)
CC(=O)c1ccc(S(=O)(=O)NC(=O)NC2CCCCC2)cc1 [Acetohexamide]	-0.957 (inactive)
CCCCCCCC/C=C\CCCCCCCC(=O)OCC(CO)OC(=O)CCCCCCC/C=C\CCCCCCCC (centres undefined) [1,2-Dioleoyl-glycerol (18:1)]	-0.132 (inactive)
NNCCc1ccccc1 [Phenelzine Sulfate]	1.52 (inactive)
CC(C)Cn1cnc2c(N)nc3ccccc3c21 [Imiquimod]	-0.948 (inactive)
COC(=O)[C@H](c1ccccc1Cl)N1CCc2sccc2C1	-1.13 (inactive)
COc1cc2nc(N3CCN(C(=O)C4CCCO4)CC3)nc(N)c2cc1OC (centres undefined)	-0.488 (inactive)
CC(=O)CC(c1ccc([N+](=O)[O-])cc1)c1c(O)c2ccccc2oc1=O (centres undefined) [Acenocoumarol]	-2.08 (inactive)
CCCCC1C(=O)N(c2ccccc2)N(c2ccccc2)C1=O [Phenylbutazone]	-1.49 (inactive)
CCCSc1ccc2[nH]c(NC(=O)OC)nc2c1 [Albendazole]	-0.252 (inactive)
CO[C@H]1C[C@@H]2CC[C@@H](C)[C@@](O)(O2)C(=O)C(=O)N2CCCC[C@H]2C(=O)O[C@H]([C@H](C)C[C@@H]2CC[C@@H](O)[C@H](OC)C2)CC(=O)[C@H](C)/C=C(\C)[C@@H](O)[C@@H](OC)C(=O)[C@H](C)C[C@H](C)/C=C/C=C/C=C/1C [Rapamycin]	1.16 (inactive)
C[C@@H](O)[C@H]1C(=O)N2C(C(=O)O)=C(S[C@@H]3CN[C@H](C(=O)N(C)C)C3)[C@H](C)[C@H]12 [Meropenem]	-0.124 (inactive)
CC[C@]1(O)C[C@@H]2CN(CCc3c([nH]c4ccccc34)[C@@](C(=O)OC)(c3cc4c(cc3OC)N(C)[C@H]3[C@@](O)(C(=O)OC)[C@H](OC(C)=O)[C@]5(CC)C=CCN6CC[C@]43[C@@H]65)C2)C1 [Vinblastine Sulfate]	0.463 (inactive)
CCCCN1CCCCC1C(=O)Nc1c(C)cccc1C (centres undefined)	-1.15 (inactive)

Structure (SMILES)	MALAT1 nuclear FISH intensity
CN[C@H]1CC[C@@H](c2ccc(Cl)c(Cl)c2)c2ccccc21	-0.692 (inactive)
CCCCC[C@H](O)/C=C/[C@H]1C=CC(=O)[C@@H]1CCCCCCC(=O)O [Prostaglandin A1]	-0.502 (inactive)
O=c1n(CCCN2CCN(c3cccc(Cl)c3)CC2)nc2ccccn12	1.67 (inactive)
CO/N=C(\C(=O)N[C@@H]1C(=O)N2C(C(=O)O)=C(COC(N)=O)CS[C@H]12)c1ccco1	-0.402 (inactive)
CC1=C(CC(=O)O)c2cc(F)ccc2/C1=C\c1ccc([S+](C)[O-])cc1 (centres undefined) [Sulindac]	-0.159 (inactive)
CCCCC[C@H](O)/C=C/C1=C(CCCCCCC(=O)O)C(=O)CC1 [Prostaglandin B1]	-0.084 (inactive)
C[C@]12CCC3=C4CCC(=O)C=C4CC[C@H]3[C@@H]1CC[C@@]2(O)CC#N [Dienogest]	1.46 (inactive)
N#CC(=Cc1cc(Cl)cc(Cl)c1)c1cccnc1	-0.585 (inactive)
OC(CCN1CCCCC1)(c1ccccc1)C1CCCCC1 (centres undefined)	0.166 (inactive)
O=c1oc(Cl)c(Cl)c2ccccc12 [3,4-dichloroisocoumarin]	-0.365 (inactive)
CN(C)CCCN1c2ccccc2CCc2ccc(Cl)cc21	-0.47 (inactive)
CCCC1O[C@@H]2C[C@H]3[C@@H]4CCC5=CC(=O)C=C[C@]5(C)[C@H]4[C@@H](O)C[C@]3(C)[C@]2(C(=O)CO)O1 (some centres undefined) [Budesonide]	1.13 (inactive)
COc1ccc2cccc(CCNC(C)=O)c2c1 [Agomelatine]	-0.97 (inactive)
CCOC(=O)[C@H](CCc1ccccc1)N[C@@H](C)C(=O)N1[C@H](C(=O)O)C[C@H]2CCCC[C@@H]21 [Trandolapril]	0.557 (inactive)
O=c1ccc2ccccc2o1 [Coumarin]	-1.8 (inactive)
CCCN(CCC)CCc1cccc2c1CC(=O)N2	-0.318 (inactive)
C[C@](N)(Cc1ccc(O)c(O)c1)C(=O)O [Methyldopa]	-0.751 (inactive)
CCC(=O)O[C@]1(C(=O)CCl)[C@@H](C)C[C@H]2[C@@H]3C[C@H](F)C4=CC(=O)C=C[C@]4(C)[C@@]3(F)[C@@H](O)C[C@@]21C [Halobetasol Propionate]	-0.448 (inactive)
CN1CCC[C@@H]1CCO[C@](C)(c1ccccc1)c1ccc(Cl)cc1 [Clemastine Fumarate]	-0.977 (inactive)
